Source: PubChem (National Center for Advancing Translational Sciences (NCATS))
Many of the other results were omitted from the sample, so hits are more common in it than they were.
RE007 growth inh = less growth of the S. pombe RE007 Vpr strain; S. pombe RE007 Vpr strain, BacTiter-Glo ATP luminescence, 24 h; Potency, µM (highest dose often 92.2 µM), for the others: at the highest dose activity change, negative = less growth, most hits filed as inhibitors; 0.21% of 360,000 active; AID 651644; active means well fitted falling curve with a large enough effect; inconclusive means small, poorly fitted or top-dose-only effect; inactive means no such curve, though single readings can be large or run the other way; further: potency means the concentration at half of the fitted maximal effect; on the % scale 0 is the no-effect control and ±100 the full control effect; nearly all actives have a fitted effect of over 50% in size
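Fission yeast RE007 carrying one integrated HIV-1 vpr copy, seeded at OD 0.01 in PMG+AL medium with 23 nL pinned compound. Grown 24 h at 30 degrees; viability read by BacTiter-Glo luminescence after 5 min.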
Giardia FBPA inh = blocks Giardia fructose-bisphosphate aldolase activity; A8B2U2; purified Giardia FBPA; Potency, µM (top dose mostly 59.6 µM), for inactives: at the highest dose activity, negative = inhibition, usual class: inhibitors; 0.71% of 290,000 active; AID 2451; further: potency means the concentration at half of the fitted maximal effect; on the % scale 0 is the no-effect control and ±100 the full control effect; nearly all actives have a fitted effect of over 55% in size
Target sequence (A8B2U2 whole entry, looked up): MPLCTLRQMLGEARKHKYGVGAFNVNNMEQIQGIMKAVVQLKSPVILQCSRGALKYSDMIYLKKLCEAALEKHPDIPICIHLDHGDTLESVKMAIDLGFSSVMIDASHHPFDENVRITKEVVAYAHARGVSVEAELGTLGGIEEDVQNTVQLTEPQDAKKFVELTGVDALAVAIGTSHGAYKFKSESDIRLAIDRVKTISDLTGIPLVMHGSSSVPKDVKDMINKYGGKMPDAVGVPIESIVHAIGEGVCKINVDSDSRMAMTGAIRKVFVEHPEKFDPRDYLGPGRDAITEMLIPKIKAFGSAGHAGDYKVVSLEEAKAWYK
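40 nM FBPA preincubated 10 min at RT with compound (up to 57.5 uM final), then substrate plus GAPDH/TPI/NAD/arsenate coupling and diaphorase/resazurin added. Fluorescence read after 20 min at RT, 525/598 nm.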
LmPK inh = inhibitors of Leishmania mexicana pyruvate kinase | AID 1721 | Potency, µM (series often up to 57.5 µM), for the others: top-dose activity change, negative = inhibition, actives largely listed as inhibitors | purified LmPK, Kinase-Glo ATP luminescence, 1 h | 0.37% of 290,000 active; further: potency means the concentration at half of the fitted maximal effect; on the % scale 0 is the no-effect control and ±100 the full control effect
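Purified LmPK (0.1 nM) with 0.5 mM PEP and 0.1 mM ADP in imidazole buffer pH 7.2 with MgCl2/KCl, 1 h at room temperature. ATP formed was read by luciferase luminescence and normalized to no-enzyme and uninhibited controls.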
Shiga toxin inh = blocks Shiga toxin action in Vero cells; Vero cells, Shiga toxin protein synthesis inhibition reporter; inhibition, % at 38.7 µM; 9.2% of 290,000 active; AID 2315; in the data active means inhibition mostly above about 28%, no sharp cut-off; inactive means mostly below about 43%; further: 0% is about no effect
Tb PYK inh = blocks Trypanosoma brucei pyruvate kinase. Potency, µM (highest dose often 76.8 µM), without a hit: at the highest dose activity, negative = inhibition, most hits filed as inhibitors. 0.12% of 410,000 active. Q57TT1. TbPYK enzyme, Kinase-Glo Plus ATP luminescence, 45 min. AID 624173; further: potency means the concentration at half of the fitted maximal effect; on the % scale 0 is the no-effect control and ±100 the full control effect; nearly all actives have a fitted effect of over 50% in size
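ADP (130 uM final) triggers the TbPYK reaction after compound addition; incubation is 45 min at room temperature. Kinase-Glo Plus is then added and luminescence imaged. Normalized data are fitted to concentration-effect curves.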
CHX counter = counter-screen for Shiga toxin inhibitors: cycloheximide protein synthesis inhibition | AID 2314 | max response, % | 12% of 300,000 active | cell reporter, cycloheximide protein synthesis inhibition counterscreen; in the data active means max response mostly above about 13%, no sharp cut-off; inactive means mostly below about 14%; further: read at 38.3 µM for the half of the compounds with a filed dose; 0% is about no effect
Starred values were filed as active, the others as inactive; u = inconclusive; x = not tested or not shown; [ ] = dose if it differs, or a comment. Unless noted, the call rests on the fitted dose curve; in most records, active means well fitted curve in the direction sought with a large enough effect; inconclusive means small, poorly fitted or top-dose-only effect, or another doubt; inactive means no such curve, though single readings can be large; an effect the other way counts as inactive or inconclusive.

SMILES	RE007 growth inh	Giardia FBPA inh	LmPK inh	Shiga toxin inh	Tb PYK inh	CHX counter
CCOC(=O)c1cc(-c2ccccc2)n(-c2cccc(C(=O)NC(C)CC)c2)c1C (stereo not given)	x	x	x	x	1%[15.4 µM]	x
Cc1nnc(SCc2ccc(F)cc2Cl)s1	32%	8%	-6%	69*	-1%	41*
Cc1ccc(C#N)c(SCC(=O)Nc2nccs2)n1	-14%	8%	2%	68*	1%	53*
Cc1cccc(C)c1Nc1c(-c2ccc(Cl)s2)nc2ncccn12	x	x	x	x	2%	x
OCCNC(=S)Nc1ccc2c(c1)OCCO2	14%	-12%	-2%	19	4%	2
Cc1ccc(N2C(=O)SC(Cc3ccccc3)C2=O)cc1 (stereo not given)	-16%	-12%	2%	42*	u	14*
Cc1nc(C(=O)NC2CC2)sc1C1(C)CC(c2ccccc2)=NO1 (stereo not given)	-13%	2%	-18%	20	4%	18*
Cn1ncc2c1ncn1nc(CCc3ccccc3)nc21	8%	1%	-5%	68*	-1%	52*
Cc1ccc(C(=O)C[n+]2ccc3ccccc3c2)cc1	-26%	0%	-1%	45	3%	22*
Cc1cc(-c2ccc(S(=O)(=O)Nc3ccc(Cl)cc3C)cc2)on1	x	x	x	x	4%	x
COc1ccc(-n2nc([N+](=O)[O-])c(=NCc3ccco3)n2O)cc1	15%	-9%	7%	80*	3%	30*
CCOC(=O)/C(C#N)=C/c1cc2ccccc2nc1N1CCOCC1	-26%	-1%	0%	-12	-1%	-3
CCC/C=C(\CCC)C(NS(=O)(=O)c1ccc(C(F)(F)F)cc1)c1ccc(C(=O)OC)cc1 (stereo not given)	x	-15%	x	x	x	x
COCCNC(=S)Nc1cc(OC)c(NC(=O)c2ccco2)cc1OC	6%	3%	5%	27	-3%	22*
CC(C)(Oc1ccc(Cl)cc1)C(=O)O/N=C(\N)c1ccncc1	110%	6%	-1%	-6	-8%	2
Cc1ccnc(N/C=C/C(=O)c2ccc(Br)cc2)c1	7%	1%	-3%	110*	-16%	49*
Cc1ccc2nc(NC(=O)CSCC(=O)OCC(=O)c3ccccc3)sc2c1	-1%	0%	2%	15	-2%	18*
C[N+]12CCCC[C@@H]1CCC(=C(c1cccs1)c1cccs1)C2 (stereo not given in full)	x	x	x	x	-9%	x
CC(C)(C)OC(=O)N/N=C/c1ccc(N2CCOCC2)s1	6%	6%	-1%	89*	-9%	55*
CC(C)NC(=O)Cn1ncn2c(cc3cc(F)ccc32)c1=O	x	x	x	x	12%	x
Cc1cc(Nc2cccc(C(F)(F)F)c2)nc2ccc(NC(=O)c3ccc(N(C)C)cc3)cc12	x	x	x	x	1%	x
CC1(C)CC(=O)C2=C(C1)Nc1ccccc1NC2	21%	u	-5%	139*	2%	44*
CCc1nn2c(=O)cc(COC(=O)CNC(=O)COc3ccc(C)cc3)nc2s1	x	x	x	x	-7%	x
Cc1ccc(-c2nnn(CC(=O)NC3CC4CCC3C4)n2)cc1 (stereo not given)	-19%	0%	-2%	12	-2%	12*
COc1cccc(C(=O)Nc2ccc(-c3nnc(-c4ccco4)o3)cc2)c1	5%	0%	1%	57	1%	17*
SMILES	RE007 growth inh	Giardia FBPA inh	LmPK inh	Shiga toxin inh	Tb PYK inh	CHX counter
O=C(c1cccc(OCc2ccccc2)c1)N1CCOCC1	-6%	4%	0%	41	-6%	13*
COc1cccc2nc3cc(C)c(C)cc3nc12	2.8µM*	u	13µM*	59*	u	59*
CC(=O)c1ccc(NC(=O)C2CCCO2)cc1 (stereo not given)	18%	-1%	1%	x	5%	38*
Cc1ccc(CNC(=O)CN2C(=O)C3CCCCN3c3ccc(C(=O)N(C)C)cc32)cc1 (stereo not given)	x	x	x	x	3%	x
N#Cc1ccccc1NC(=O)c1cc(=O)c2ccccc2o1	-10%	4%	-2%	59*	6%	19
O=C1COc2ccc(-c3cc(-c4ccc(Cl)cc4)c4c(n3)-c3ccccc3OC4)cc2N1	x	x	x	x	6%	x
O=C(NCCc1csc(-c2ccccc2)n1)c1cccs1	-6%	4%	5%	-15	-11%	13*
Cc1cc(C(=O)CSc2ccccc2)cc(C)c1O	-10%	-7%	-2%	71*	-7%	61*
O=C(O)c1ccc(CSc2nc3ccccc3o2)cc1	-15%	24%	-1%	26	-16%	-3
COc1cc(OC)c(NC(=O)CN2CCCN(Cc3ccccc3C)S2(=O)=O)cc1Cl	x	x	x	x	2%	x
O=C(/C=C/c1ccccc1Cl)NCc1cccs1	4%	1%	0%	89*	-5%	48*
